Data: PubChem BioAssay (NCI)
About 79,000 compounds went through this panel and 15% of them were active in at least one assay; those are over-represented in the sample as a whole. Unmarked numbers belong to inactive results. The source made the active and inactive calls. No stated cut-off is given here; in the data, active means growth inhibition above about 70%; inactive means the rest.

Columns and labels:
[1] = NCI Yeast Anticancer Drug Screen. Data for the rad50 strain (AID 155);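 further: 0% = growth of vehicle-only cultures of the same strain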; conditions: S. cerevisiae rad50 strain growth inhibition, active compounds read high
Method in brief: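 Cells are treated with compound, grown, and their growth is then scored against vehicle-only cultures of the same repair-deficient yeast strain.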

[2] = NCI Yeast Anticancer Drug Screen. Data for the mec2-1 strain (AID 157); conditions: S. cerevisiae mec2-1 strain, active compounds read high
Method in brief: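 Growth inhibition is read against vehicle-treated controls after compound exposure of the mec2-1 yeast strain, which is defective in DNA damage repair or cell cycle control.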

[3] = NCI Yeast Anticancer Drug Screen. Data for the sgs1 mgt1 strain (AID 161);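 further: 0% = growth of cultures given vehicle only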; conditions: S. cerevisiae sgs1 mgt1 strain, active compounds read high
Method in brief: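 This yeast growth screen uses a strain with defined DNA-repair lesions; compound-treated growth is compared with vehicle-treated growth.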

[4] = NCI Yeast Anticancer Drug Screen. Data for the cln2 rad14 strain (AID 165);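 further: 0% = growth equal to vehicle treated cultures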; conditions: S. cerevisiae cln2 rad14 strain, active compounds read high
Method in brief: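 Growth inhibition, relative to vehicle-treated controls, is the read-out. The test organism is a yeast strain with defined genetic alterations, cln2 rad14.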

[5] = NCI Yeast Anticancer Drug Screen. Data for the bub3 strain (AID 167); conditions: S. cerevisiae bub3 mutant strain, active compounds read high
Method in brief: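 Part of a panel of yeast mutants defective in DNA damage repair or cell cycle regulation. Each strain is grown with compound, and inhibition is calculated relative to solvent-treated cultures.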

[6] = NCI Yeast Anticancer Drug Screen. Data for the mlh1 rad18 strain (AID 175); conditions: S. cerevisiae mlh1 rad18 strain growth inhibition, active compounds read high
Method in brief: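 Cells of a genetically altered yeast strain, deficient in DNA damage repair, were treated with compound. Their growth was then compared with that of vehicle-treated cultures to give inhibition.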

[7] = at 5.0 µM (retest, dose inferred, filed as 0.5)
[8] = at 50.0 µM (retest, dose inferred, filed as 5.0)

## O=C1C=CC(=O)C(c2ccccc2)=C1
[1]; [7]
  growth inhibition: 12%
[1]; [8]
  growth inhibition: 99% (active)
[1]; at 50.0 µM
  growth inhibition: 99.5% (active)
[2]; [7]
  growth inhibition: 24%
[2]; [8]
  growth inhibition: 99% (active)
[2]; at 50.0 µM
  growth inhibition: 99.5% (active)
[3]; [7]
  growth inhibition: 18%
[3]; [8]
  growth inhibition: 99% (active)
[3]; at 50.0 µM
  growth inhibition: 99.5% (active)
[4]; [7]
  growth inhibition: 16%
[4]; [8]
  growth inhibition: 99% (active)
[4]; at 50.0 µM
  growth inhibition: 98.8% (active)
[5]; [7]
  growth inhibition: 3%
[5]; [8]
  growth inhibition: 99% (active)
[5]; at 50.0 µM
  growth inhibition: 99.5% (active)
[6]; [7]
  growth inhibition: 18%
[6]; [8]
  growth inhibition: 99% (active)
[6]; at 50.0 µM
  growth inhibition: 99.2% (active)

## Oc1c(N(Cc2ccccc2)Cc2ccccc2)ccc2cccnc12
[1]; [7]
  growth inhibition: -2%
[1]; [8]
  growth inhibition: 96% (active)
[1]; at 50.0 µM
  growth inhibition: 98.4% (active)
[2]; [7]
  growth inhibition: -15%
[2]; [8]
  growth inhibition: 96% (active)
[2]; at 50.0 µM
  growth inhibition: 98.5% (active)
[3]; [7]
  growth inhibition: -1%
[3]; [8]
  growth inhibition: 97% (active)
[3]; at 50.0 µM
  growth inhibition: 98.6% (active)
[4]; [7]
  growth inhibition: -15%
[4]; [8]
  growth inhibition: 95% (active)
[4]; at 50.0 µM
  growth inhibition: 96.2% (active)
[5]; [7]
  growth inhibition: -8%
[5]; [8]
  growth inhibition: 97% (active)
[5]; at 50.0 µM
  growth inhibition: 98.8% (active)
[6]; [7]
  growth inhibition: 1%
[6]; [8]
  growth inhibition: 96% (active)
[6]; at 50.0 µM
  growth inhibition: 98% (active)

## CC(C)C[NH-].CC(C)C[NH-].[Cl][Pt+2]([Cl])([Cl])[Cl]
[1]; [7]
  growth inhibition: 72% (active)
[1]; [8]
  growth inhibition: 98% (active)
[1]; at 50.0 µM
  growth inhibition: 85.2% (active)
[2]; [7]
  growth inhibition: 46%
[2]; [8]
  growth inhibition: 99% (active)
[2]; at 50.0 µM
  growth inhibition: 91.5% (active)
[3]; [7]
  growth inhibition: 70% (active)
[3]; [8]
  growth inhibition: 99% (active)
[3]; at 50.0 µM
  growth inhibition: 89.2% (active)
[4]; [7]
  growth inhibition: 53%
[4]; [8]
  growth inhibition: 99% (active)
[4]; at 50.0 µM
  growth inhibition: 83.5% (active)
[5]; [7]
  growth inhibition: 70% (active)
[5]; [8]
  growth inhibition: 99% (active)
[5]; at 50.0 µM
  growth inhibition: 89.5% (active)
[6]; [7]
  growth inhibition: 66%
[6]; [8]
  growth inhibition: 98% (active)
[6]; at 50.0 µM
  growth inhibition: 87.8% (active)

## O=[N+]([O-])c1cnc(Sc2cncc[n+]2[O-])s1
[1]; [7]
  growth inhibition: 99% (active)
[1]; [8]
  growth inhibition: 99% (active)
[1]; at 50.0 µM
  growth inhibition: 99.5% (active)
[2]; [7]
  growth inhibition: 100% (active)
[2]; [8]
  growth inhibition: 100% (active)
[2]; at 50.0 µM
  growth inhibition: 99.4% (active)
[3]; [7]
  growth inhibition: 99% (active)
[3]; [8]
  growth inhibition: 100% (active)
[3]; at 50.0 µM
  growth inhibition: 99.3% (active)
[4]; [7]
  growth inhibition: 98% (active)
[4]; [8]
  growth inhibition: 99% (active)
[4]; at 50.0 µM
  growth inhibition: 99.3% (active)
[5]; [7]
  growth inhibition: 99% (active)
[5]; [8]
  growth inhibition: 99% (active)
[5]; at 50.0 µM
  growth inhibition: 99.5% (active)
[6]; [7]
  growth inhibition: 99% (active)
[6]; [8]
  growth inhibition: 99% (active)
[6]; at 50.0 µM
  growth inhibition: 99.5% (active)

## CNC(=O)OCCC(OC(=O)NC)C1CCC2C3CC=C4CC(OC(=O)NC)CCC4(C)C3CCC12C (stereo not given)
[1]; [7]
  growth inhibition: 85% (active)
[1]; [8]
  growth inhibition: 94% (active)
[1]; at 50.0 µM
  growth inhibition: 6.5%
[2]; [7]
  growth inhibition: 52%
[2]; [8]
  growth inhibition: 94% (active)
[2]; at 50.0 µM
  growth inhibition: -1.8%
[3]; [7]
  growth inhibition: 77% (active)
[3]; [8]
  growth inhibition: 96% (active)
[3]; at 50.0 µM
  growth inhibition: 2.6%
[4]; [7]
  growth inhibition: 72% (active)
[4]; [8]
  growth inhibition: 89% (active)
[4]; at 50.0 µM
  growth inhibition: -6.45%
[5]; [7]
  growth inhibition: 73% (active)
[5]; [8]
  growth inhibition: 94% (active)
[5]; at 50.0 µM
  growth inhibition: -1.8%
[6]; [7]
  growth inhibition: 88% (active)
[6]; [8]
  growth inhibition: 91% (active)
[6]; at 50.0 µM
  growth inhibition: 34.5%

## Clc1ccc(C2=CC(c3ccccc3)N3C(=N[C@H]4CCCC[C@@H]43)N2)cc1 (stereo not given in full)
[1]; [7]
  growth inhibition: 8%
[1]; [8]
  growth inhibition: 6%
[1]; at 50.0 µM
  growth inhibition: 55.4%
[2]; [7]
  growth inhibition: 4%
[2]; [8]
  growth inhibition: 4%
[2]; at 50.0 µM
  growth inhibition: 54.2%
[3]; [7]
  growth inhibition: 6%
[3]; [8]
  growth inhibition: 17%
[3]; at 50.0 µM
  growth inhibition: 79.2% (active)
[4]; [7]
  growth inhibition: 11%
[4]; [8]
  growth inhibition: 33%
[4]; at 50.0 µM
  growth inhibition: 32.2%
[5]; [7]
  growth inhibition: 14%
[5]; [8]
  growth inhibition: 19%
[5]; at 50.0 µM
  growth inhibition: 84.8% (active)
[6]; [7]
  growth inhibition: 6%
[6]; [8]
  growth inhibition: 11%
[6]; at 50.0 µM
  growth inhibition: 91.8% (active)

## Cc1ccc(CC2(C(=O)O)Cc3ccc(C)cc3C2)cc1 (stereo not given)
[1]; [7]
  growth inhibition: -1%
[1]; [8]
  growth inhibition: 100% (active)
[1]; at 50.0 µM
  growth inhibition: 78.3% (active)
[2]; [7]
  growth inhibition: -12%
[2]; [8]
  growth inhibition: 100% (active)
[2]; at 50.0 µM
  growth inhibition: 86.3% (active)
[3]; [7]
  growth inhibition: -10%
[3]; [8]
  growth inhibition: 100% (active)
[3]; at 50.0 µM
  growth inhibition: 89.3% (active)
[4]; [7]
  growth inhibition: 1%
[4]; [8]
  growth inhibition: 100% (active)
[4]; at 50.0 µM
  growth inhibition: 91.2% (active)
[5]; [7]
  growth inhibition: 6%
[5]; [8]
  growth inhibition: 100% (active)
[5]; at 50.0 µM
  growth inhibition: 91% (active)
[6]; [7]
  growth inhibition: 5%
[6]; [8]
  growth inhibition: 99% (active)
[6]; at 50.0 µM
  growth inhibition: 92.3% (active)

## CCOC(=O)NC(=S)Nc1ccsc1
[1]; [7]
  growth inhibition: 0%
[1]; [8]
  growth inhibition: -7%
[1]; at 50.0 µM
  growth inhibition: 15.6%
[2]; [7]
  growth inhibition: -4%
[2]; [8]
  growth inhibition: -1%
[2]; at 50.0 µM
  growth inhibition: 11.4%
[3]; [7]
  growth inhibition: 1%
[3]; [8]
  growth inhibition: 0%
[3]; at 50.0 µM
  growth inhibition: 11%
[4]; [7]
  growth inhibition: 0%
[4]; [8]
  growth inhibition: -13%
[4]; at 50.0 µM
  growth inhibition: 56.8%
[5]; [7]
  growth inhibition: -3%
[5]; [8]
  growth inhibition: 3%
[5]; at 50.0 µM
  growth inhibition: 24.8%
[6]; [7]
  growth inhibition: -7%
[6]; [8]
  growth inhibition: 0%
[6]; at 50.0 µM
  growth inhibition: 29.9%

## Cc1ccc(O)c(-c2cscn2)c1
[1]; [7]
  growth inhibition: 49%
[1]; [8]
  growth inhibition: 68%
[1]; at 50.0 µM
  growth inhibition: 62.6%
[2]; [7]
  growth inhibition: 39%
[2]; [8]
  growth inhibition: 60%
[2]; at 50.0 µM
  growth inhibition: 6.95%
[3]; [7]
  growth inhibition: 15%
[3]; [8]
  growth inhibition: 22%
[3]; at 50.0 µM
  growth inhibition: 55.5%
[4]; [7]
  growth inhibition: 65%
[4]; [8]
  growth inhibition: 72% (active)
[4]; at 50.0 µM
  growth inhibition: 31.5%
[5]; [7]
  growth inhibition: 46%
[5]; [8]
  growth inhibition: 50%
[5]; at 50.0 µM
  growth inhibition: 48.5%
[6]; [7]
  growth inhibition: 47%
[6]; [8]
  growth inhibition: 59%
[6]; at 50.0 µM
  growth inhibition: 85.7% (active)

## O=C1c2sccc2-c2cccc3cccc1c23 (tested in a mixture with another compound)
[1]; [7]
  growth inhibition: 87% (active)
[1]; [8]
  growth inhibition: 98% (active)
[1]; at 50.0 µM
  growth inhibition: 97.2% (active)
[2]; [7]
  growth inhibition: 63%
[2]; [8]
  growth inhibition: 99% (active)
[2]; at 50.0 µM
  growth inhibition: 98% (active)
[3]; [7]
  growth inhibition: 59%
[3]; [8]
  growth inhibition: 99% (active)
[3]; at 50.0 µM
  growth inhibition: 96.2% (active)
[4]; [7]
  growth inhibition: 20%
[4]; [8]
  growth inhibition: 96% (active)
[4]; at 50.0 µM
  growth inhibition: 82.5% (active)
[5]; [7]
  growth inhibition: 29%
[5]; [8]
  growth inhibition: 98% (active)
[5]; at 50.0 µM
  growth inhibition: 83.2% (active)
[6]; [7]
  growth inhibition: 86% (active)
[6]; [8]
  growth inhibition: 98% (active)
[6]; at 50.0 µM
  growth inhibition: 95% (active)
